From PubChem BioAssay
IP6K1 inh = inhibitors of human IP6K1; hit rate 0.81% among 140,000; activity change, % (series mostly up to about 58 µM); Q92551; IP6K1 kinase, ADP-Glo luminescence, 2 h; hits give low values; in the data active = activity change below about -25%
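ADP-Glo luminescence measures ADP made by human IP6K1 during a 2 h RT reaction with ATP/IP6 (mix at 1.3 mM/130 uM); top library doses 57.5 and 19.1 uM final.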
KDM5B inh = blocks human KDM5B histone demethylase activity. Q9UGL1. KDM5B demethylase, FDH-coupled NADH fluorescence (FDH is formaldehyde dehydrogenase). Potency, µM (series often up to 57.7 µM), most hits filed as inhibitors. hit rate 2.6% among 220,000. AID 1347165; note: nearly all actives have a fitted effect of over 70% in size
Target sequence (Q9UGL1 whole entry, looked up): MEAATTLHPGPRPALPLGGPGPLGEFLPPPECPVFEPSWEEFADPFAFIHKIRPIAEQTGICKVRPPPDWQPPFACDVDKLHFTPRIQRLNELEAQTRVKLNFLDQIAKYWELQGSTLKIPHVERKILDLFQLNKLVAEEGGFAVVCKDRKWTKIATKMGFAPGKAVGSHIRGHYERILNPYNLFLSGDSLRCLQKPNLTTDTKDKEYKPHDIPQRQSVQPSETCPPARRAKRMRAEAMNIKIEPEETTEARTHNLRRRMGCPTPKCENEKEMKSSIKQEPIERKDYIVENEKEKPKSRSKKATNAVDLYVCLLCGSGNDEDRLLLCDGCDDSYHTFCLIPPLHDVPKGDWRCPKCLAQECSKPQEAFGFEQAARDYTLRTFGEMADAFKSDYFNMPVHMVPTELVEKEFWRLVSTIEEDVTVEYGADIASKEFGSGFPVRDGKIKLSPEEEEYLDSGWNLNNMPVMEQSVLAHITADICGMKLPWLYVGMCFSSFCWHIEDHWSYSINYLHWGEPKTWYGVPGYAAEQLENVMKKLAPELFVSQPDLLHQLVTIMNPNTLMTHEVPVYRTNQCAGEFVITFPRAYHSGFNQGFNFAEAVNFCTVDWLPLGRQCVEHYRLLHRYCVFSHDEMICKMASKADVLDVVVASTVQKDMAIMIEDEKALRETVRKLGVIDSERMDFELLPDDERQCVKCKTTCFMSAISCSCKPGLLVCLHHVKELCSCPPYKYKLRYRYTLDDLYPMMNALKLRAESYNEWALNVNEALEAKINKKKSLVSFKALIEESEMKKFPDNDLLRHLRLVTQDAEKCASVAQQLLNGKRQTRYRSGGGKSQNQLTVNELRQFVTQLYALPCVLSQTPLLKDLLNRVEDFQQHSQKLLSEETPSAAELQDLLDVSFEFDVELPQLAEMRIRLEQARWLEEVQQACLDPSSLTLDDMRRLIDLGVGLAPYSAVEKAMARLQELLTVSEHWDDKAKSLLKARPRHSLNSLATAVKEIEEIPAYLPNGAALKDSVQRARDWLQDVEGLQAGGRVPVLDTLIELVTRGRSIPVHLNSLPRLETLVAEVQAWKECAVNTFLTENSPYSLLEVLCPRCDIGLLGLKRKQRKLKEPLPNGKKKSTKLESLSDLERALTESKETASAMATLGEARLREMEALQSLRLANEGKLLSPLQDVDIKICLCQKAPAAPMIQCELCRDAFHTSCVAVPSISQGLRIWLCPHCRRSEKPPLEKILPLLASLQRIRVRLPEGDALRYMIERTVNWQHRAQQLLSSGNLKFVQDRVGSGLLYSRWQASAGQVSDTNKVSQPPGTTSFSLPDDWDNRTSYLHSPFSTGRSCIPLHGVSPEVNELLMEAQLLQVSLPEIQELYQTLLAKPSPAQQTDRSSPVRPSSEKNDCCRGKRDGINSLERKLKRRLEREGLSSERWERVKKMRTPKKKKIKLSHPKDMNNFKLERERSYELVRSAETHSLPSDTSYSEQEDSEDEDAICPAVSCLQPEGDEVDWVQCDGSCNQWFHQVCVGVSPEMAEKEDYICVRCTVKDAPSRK
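qHTS format, multiple compound concentrations. Buffer 50 mM HEPES pH 7.5/0.01% Tween-20; 200 nM KDM5BΔAP final; 10 min compound preincubation; substrate-mix levels 12.5 µM peptide, 25 µM α-KG, 0.25 mM NAD⁺; 30 min RT; ΔRFU.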
HEK293 viab = cell viability loss counter-screen; hit rate 0.12% among 150,000; Potency, µM (titrated, usually from 57.1 µM), usual class: cytotoxic; HEK-293-SNCA-luc viability, GF-AFC fluorescence, 24 h; note: nearly all actives have a fitted effect of over 30% in size
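Cytotoxicity counterscreen: after 24 h compound treatment of genome-edited SNCA-luciferase HEK-293 cells, live-cell protease substrate GF-AFC read by fluorescence after 30 min; activity scaled between DMSO (0%) and medium-only (-100%), curves Hill-fitted.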
SNCA expr inhib = SNCA gene expression inhibition; hit rate 0.17% among 140,000; AID 1671194; Potency, µM (series often up to 57.2 µM), actives largely listed as inhibitors; HEK-293 SNCA-luciferase knock-in, luminescence, 24 h; note: nearly all actives have a fitted effect of over 45% in size
IP6K1 conf = confirmation of human IP6K1 inhibitors; shares compounds with IP6K1 inh; hit rate 13% among 1,200; Potency, µM (titrated, usually from 49 µM), most hits filed as inhibitors; recombinant IP6K1 kinase, ADP-Glo luminescence, 2 h; note: nearly all actives have a fitted effect of over 65% in size
Hits are given with their value; . = inactive; ? = inconclusive; / = not tested or not shown; [ ] = remark or other dose. Only some compounds are listed: those with a hit (about 2.9% of all), similar ones and a draw of the others. Unless noted, calls come from the whole dose curve; as a rule, active = well fitted curve in the direction sought with a large enough effect; inconclusive = small, poorly fitted or top-dose-only effect, or another doubt; inactive = no such curve, though single readings can be large; an effect the other way counts as inactive or inconclusive.

SMILES	IP6K1 inh	KDM5B inh	HEK293 viab	SNCA expr inhib	IP6K1 conf
COc1ccc(-c2nnc(C3CCN(C(=O)c4ccccc4F)CC3)o2)cc1	-29	?	?	?	?
COc1ccc(NC(=O)c2cc(NC(=O)C(C)C)cc3nc(C)ccc23)cc1	.	.	.	.	/
CCN1CCN(CCCNC(=O)c2cn3ccnc(-c4ccc(C)cc4)c3n2)CC1	.	?	.	.	/
O=C(Nc1ccc2nn(-c3ccc(F)cc3)nc2c1)c1cccc2c(Cl)cccc12	-28	.	.	.	.
O=C(Cc1ccccn1)NC1CCN(C(=O)c2ccc(-c3cccs3)cc2)CC1	.	/	.[12.5 µM]	.	/
COc1ccc(S(=O)(=O)N(CC(=O)NCc2ccccc2)c2ccc(C)cc2)cc1OC	-26	.	?	.	.
CC(=O)NC(C)c1nc2ccccc2n1Cc1ccccc1Cl (stereo not drawn)	-26	.	.	.	.
CCN1CCC2(CCC1=O)CN(Cc1nc(CCOC)no1)CCN2C (stereo not drawn)	-33	.	.	.	.
COc1ccc(NC(=O)COC(=O)c2cc(=O)c3ccccc3o2)c(OC)c1	/	.	/	/	/
Cc1ccc(CC(=O)NCc2nc(-c3ccccc3)no2)cc1	-27	.	.	.	.
Cc1oc2ccc(O)c(CN(C)Cc3ccccc3)c2c1C(=O)Nc1ccccc1	-28	.	.	.	.
COc1ccc(CNC(=O)CSc2ncc3c(n2)-c2cc(Cl)ccc2N(Cc2ccccc2)S3(=O)=O)cc1	-27	.	.	.	.
CCOC(=O)c1cccc(NC(=O)N2CC[C@@H](CC(=O)Nc3nccs3)[C@@H](CC)C2)c1	-35	.	.	.	?
O=S(=O)(c1cccnc1)N1CCCCC1CCN1CCOCC1 (stereo not drawn)	.	.	.	.	/
CCCn1c(N)c(-c2csc(NC)n2)c(=O)n(C)c1=O	/	.	/	/	/
CCCCCn1c(CCCNC(=O)c2ccc(Cl)cc2)nc2ccccc21	-39	.	.	.	.
COc1ccc(CCNC(=O)Cc2c(C)nn(C)c2C)cc1OC	/	.	/	/	/
CNS(=O)(=O)c1ccc(Oc2ccc3c(C(C)C)cc(=O)oc3c2)c([N+](=O)[O-])c1	/	.	/	/	/
Cc1ccc(-c2noc(CNC(=O)c3ccccc3)n2)cc1	-31	.	.	.	?
CNc1ccc(-c2noc([C@@H]3CCCN3Cc3cccc(OC)c3)n2)cn1	.	?	.	.	/
CCOC(=O)c1ccc(NC(=O)CC2C(=O)N(c3ccc(F)cc3)C(=O)N2Cc2ccc(C)cc2)cc1 (stereo not drawn)	-29	.	.	?	?
COCCCNC(=O)c1cc(C2CC2)nc2onc(C3CCNC3)c12 (stereo not drawn)	.	?	.	.	/
Cc1cnc(C2CCC2)n1C1CCCN(C(=O)CCCc2ccccc2)C1 (stereo not drawn)	.	.	.	.	/
Cc1nc(-c2ccc(F)cc2)n(CC(=O)Nc2ccc(C(C)C)cc2)c(=O)c1CCO	.	.	.	?	/
Cc1ccc2c(c1)C(c1ccc(F)cc1)N(C(=O)c1cccc(C(F)(F)F)c1)CC(=O)N2 (stereo not drawn)	-26	.	.	?	?
SMILES	IP6K1 inh	KDM5B inh	HEK293 viab	SNCA expr inhib	IP6K1 conf
COc1ccc(-c2nc3cc(C)ccc3cc2CN2CCC[C@@H]2CO)cc1OC	.	?	.	.	/
Cc1cc(C)cc(Nc2ncnc3c2nc2n3CCCC2)c1	-32	?	.	.	.
COc1ccccc1OC1(C(=O)O)CCN(Cc2nccn2C)CC1	.	?	.	.	/
O=C(CCC1CCCC1)NC1CCc2ccccc21 (stereo not drawn)	/	.	/	/	/
Cc1ccc([N+](=O)[O-])c(Oc2ncnc3c2oc2ccccc23)c1	-29	.	.	.	.
Cc1ccccc1-c1nc2cc3c(cc2cc1CN1CCC[C@H]1CO)OCO3	.	?	.	.	/
Cc1ccc(-c2csc(-c3nc(-c4ccc(C)cc4)c(C)s3)n2)cc1	/	.	/	/	/
Cc1ccc(-c2ccc3nnc(CNC(=O)Cc4cccs4)n3n2)cc1C	.	?	.	.	.
Cc1cc(Cl)ccc1OCCCc1n[nH]c(=S)n1Cc1ccccc1	/	.	/	/	/
CCCc1nnc(NC(=O)c2nc(S(=O)(=O)Cc3ccc(C)cc3)ncc2Cl)s1	-33	?	28µM	5µM	?
CN(C)c1cc(=O)c2ccnc(-c3cccc(CO)c3)c2o1	-25	.	.	.	.
COc1ccc(NC(=O)c2ccc(-c3nnc4ccc(NC(=O)C5CCC5)cn34)cc2)cc1	.	?	.	.	/
O=S(=O)(O)c1ccc2cc(N=Nc3cc(S(=O)(=O)O)c4cccnc4c3O)ccc2c1	-52	/	?	?	?
Cc1nc2ccc(NC(=O)CC3CCCC3)cc2s1	/	.	/	/	/
CCc1noc(-c2cn(C3CCN(C(=O)c4cc(OC)cc(OC)c4)CC3)nn2)n1	.	.	.	.	/
Cc1nn(C)c(C)c1CCC(=O)Nc1nccs1	/	.	/	/	/
COc1ccc(-c2cc3nc4c(c(=O)n3[nH]2)CN(C(=O)CCCc2c[nH]c3ccccc23)CC4)cc1	.	?	.	?	/
CC(C)C(=O)Nc1nc2c(s1)C(=O)CC(C)(C)C2	/	.	/	/	/
O=C(Nc1ccc(Cl)cc1)N1CCCC1C(=O)N1CCCC1c1nc2ccncc2[nH]1 (stereo not drawn)	.	/	.	.	/
COc1ccccc1CNC(=O)c1cc2cccc3c2n1CC(C)S3 (stereo not drawn)	-33	?	.	?	.
Cc1ccccc1-c1onc(C)c1C(=O)NCc1cc(F)cc(F)c1	.	.	.	.	/
CCCCN(Cc1ccccc1)S(=O)(=O)c1cc(Br)cc2c1N(C(C)=O)CC2	-27	.	.	.	.
O=C(Nc1ccc(Cl)cc1)N1Cc2[nH]cnc2C[C@H]1c1nc(-c2ccc(F)c(Cl)c2)no1	.	.	?	.	/
CC1=C[C@@H](CNCc2cccnc2)[C@H](C(C)C)C[C@H]1Cc1nnc(-c2ccccc2)o1	.	.	?	?	/
Cc1cccc(CN2C(=O)c3ccccc3Sc3ccc(C(=O)NCc4ccco4)cc32)c1	.	.	.	.	/
COc1cc(/C=C/C(=O)c2ccc(O)cc2)cc(Cl)c1O	/	.	/	/	/
